What all share (test): NCI-60 one-dose screen, 48 h (100 = growth as untreated, 0 = no growth, -100 = all killed)
One assay deals with SK-MEL-2 melanoma. To be noted: 10 µM unless noted.
The test system of the next assay is EKVX NSCLC. To be noted: 10 µM unless noted.
For a further assay, the system named is SN12C renal. To be noted: 10 µM unless noted.
A further assay concerns UO-31 renal. As to conditions: 10 µM unless noted.
The next assay concerns TK-10 renal. To be noted: 10 µM unless noted.
A further assay relates to ACHN renal. As to conditions: 10 µM unless noted.
The subject of another assay is CAKI-1 renal. As to conditions: 10 µM.
The subject of a further assay is A498 renal. To be noted: 10 µM unless noted.
The test system of another assay is CCRF-CEM leukemia. To be noted: 10 µM unless noted.
Another assay has as its system MOLT-4 leukemia. As to conditions: 10 µM unless noted.
The next assay relates to SR leukemia. To be noted: 10 µM unless noted.
For the next assay, the system named is RPMI-8226 leukemia. To be noted: 10 µM unless noted.
The subject of a further assay is OVCAR-8 ovarian. As to conditions: 10 µM unless noted.
A further assay relates to OVCAR-5 ovarian. To be noted: 10 µM unless noted.
The test system of a further assay is OVCAR-4 ovarian. To be noted: 10 µM unless noted.
Another assay relates to SK-OV-3 ovarian. To be noted: 10 µM unless noted.
The subject of another assay is IGROV1 ovarian. To be noted: 10 µM unless noted.
The next assay relates to OVCAR-3 ovarian. As to conditions: 10 µM unless noted.
For the next assay, the system named is HS 578T breast. To be noted: 10 µM unless noted.
In a further assay the test system is NCI/ADR-RES ovarian. As to conditions: 10 µM unless noted.

Structures are written as SMILES. About 83,000 compounds went through this panel and 20% of them were active in at least one assay; those are over-represented in the sample as a whole.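 Cell lines were cultured in 96-well plates, exposed to a single compound concentration, and assessed for percent growth 48 hours later.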 Unmarked numbers belong to inactive results. Calls of active or inactive are those of the source. The calls were made as follows: active = growth percent below 10; inactive = the rest.

Take `NC(=O)c1c(NC(=O)c2cccc(C(F)(F)F)c2F)sc2c1CCC(=O)C2`: the growth in the assay on SK-MEL-2 melanoma was 102%; with EKVX NSCLC, 40.8%; with SN12C renal it was 27.2%; in the assay with UO-31 renal it was -7.62% (active); in the assay on TK-10 renal, 29.8%; with ACHN renal it was 6.7% (active). For the same molecule, the growth in the assay with CAKI-1 renal was -8.99% (active); in the assay on A498 renal, 70.9%; in the assay with CCRF-CEM leukemia, 11.7%; with MOLT-4 leukemia, 13.5%; in the assay on SR leukemia, 18.7%; in the assay on RPMI-8226 leukemia, -5.06% (active). For the same molecule, the growth in the assay on OVCAR-8 ovarian was 18.3%; in the assay on OVCAR-5 ovarian it was 15.6%; with OVCAR-4 ovarian, 6.91% (active); in the assay with SK-OV-3 ovarian, 77.2%; with IGROV1 ovarian, 23.7%; in the assay with OVCAR-3 ovarian, 11.6%. The growth with HS 578T breast is 33.9%; with NCI/ADR-RES ovarian it was 11%.

`COc1cc(/C=C2\SC(=O)NC2=O)ccc1OCC(=O)Nc1ccc(C(=O)/C=C/c2cc3ccccc3nc2Cl)cc1`: the growth was 103% in the assay with SK-MEL-2 melanoma; 77% in the assay with EKVX NSCLC; 93.5% with SN12C renal; 66.1% in the assay on UO-31 renal; 104% with TK-10 renal; 93.8% in the assay on ACHN renal. For the same molecule, the growth is 80.3% in the assay with CAKI-1 renal; 111% with A498 renal; 57.2% in the assay on CCRF-CEM leukemia; 51.4% in the assay with MOLT-4 leukemia; 27.7% in the assay on SR leukemia; -1.87% (active) in the assay with RPMI-8226 leukemia. Moreover, the growth in the assay with OVCAR-8 ovarian was 84%; with OVCAR-5 ovarian it was 109%; in the assay on OVCAR-4 ovarian it was 52.9%; in the assay with SK-OV-3 ovarian it was 104%; with IGROV1 ovarian, 92.6%; in the assay on OVCAR-3 ovarian, 104%. Moreover, the figures for the growth in the assay on HS 578T breast and with NCI/ADR-RES ovarian were 99.1% and 97.9%, respectively.

On to `Cc1ccc(NC(=O)c2ccc(CN3CCN(C)CC3)c(I)c2)cc1Oc1ccc(-c2[nH]nc3ncnc(N)c23)cc1`, for which the growth in the assay on SK-MEL-2 melanoma is 86.4%; in the assay with EKVX NSCLC, 100%; in the assay on SN12C renal, 90%; in the assay on UO-31 renal, 75.8%; in the assay with TK-10 renal it was 114%; with ACHN renal, 76.9%. Also, the growth is 89.9% with CAKI-1 renal; 103% in the assay on A498 renal; 3.41% (active) with CCRF-CEM leukemia; 11.3% in the assay with MOLT-4 leukemia; 4.76% (active) in the assay on SR leukemia; -3.29% (active) in the assay on RPMI-8226 leukemia. For the same molecule, the growth is 91.8% with OVCAR-8 ovarian; 95.8% in the assay with OVCAR-5 ovarian; 96.1% in the assay with OVCAR-4 ovarian; 109% with SK-OV-3 ovarian; 88% in the assay on IGROV1 ovarian; 102% with OVCAR-3 ovarian. For the same molecule, the growth in the assay on HS 578T breast is 66.2%; in the assay with NCI/ADR-RES ovarian it was 44.5%.

For the molecule `CC(C)N=C(N/C(N)=N/c1nc2ccccc2s1)NC(C)C`, the growth in the assay with SK-MEL-2 melanoma is 107%; in the assay with EKVX NSCLC, 67.6%; in the assay with SN12C renal, 45.6%; with UO-31 renal it was 46.4%; with TK-10 renal, 80.6%; in the assay with ACHN renal, 55.4%. The growth in the assay on CAKI-1 renal was 45.2%; in the assay on A498 renal, 72.8%; in the assay on CCRF-CEM leukemia, 52.9%; in the assay with MOLT-4 leukemia, 55.2%; in the assay on SR leukemia it was 49.5%; in the assay with RPMI-8226 leukemia, 42.7%. For the same molecule, the growth with OVCAR-8 ovarian was 67.2%; in the assay with OVCAR-5 ovarian, 60.8%; in the assay on OVCAR-4 ovarian, 93.6%; in the assay with SK-OV-3 ovarian, 83.4%; in the assay with IGROV1 ovarian it was 39.6%; with OVCAR-3 ovarian it was 104%. Also, the growth is 75.9% in the assay with HS 578T breast and 63.7% with NCI/ADR-RES ovarian.

On to `O=C(CCCCCCN1CC(=O)N2[C@@H](c3cc(F)cc(F)c3)c3[nH]c4ccccc4c3C[C@H]2C1=O)NO`, for which the growth was 62.1% in the assay with SK-MEL-2 melanoma; 78.9% with EKVX NSCLC; 71.9% in the assay on SN12C renal; 61.6% in the assay on UO-31 renal; 69.6% with TK-10 renal; 88.8% in the assay with ACHN renal. Besides, the growth in the assay with CAKI-1 renal was 64.7%; in the assay on A498 renal, 77.6%; in the assay with CCRF-CEM leukemia it was 16.5%; in the assay with MOLT-4 leukemia it was 14.2%; in the assay with SR leukemia, 26%; in the assay with RPMI-8226 leukemia, 24.2%. Besides, the growth is 45% in the assay with OVCAR-8 ovarian; 66.4% in the assay with OVCAR-5 ovarian; 69.4% with OVCAR-4 ovarian; 60.9% in the assay on SK-OV-3 ovarian; 49.1% with IGROV1 ovarian; 55.8% in the assay with OVCAR-3 ovarian. For the same molecule, the growth was 61.6% in the assay with HS 578T breast and 91.5% in the assay on NCI/ADR-RES ovarian.

In the case of `CCCC(=O)NC(c1cccnc1)c1cc(Cl)c2cccnc2c1O` (stereo not given), the growth is 42.7% in the assay on SK-MEL-2 melanoma; 24% in the assay with EKVX NSCLC; 44.4% with SN12C renal; 22.3% in the assay with UO-31 renal; 47.6% in the assay with TK-10 renal; 20.5% with ACHN renal. Also, the growth in the assay with CAKI-1 renal was 34.6%; in the assay with A498 renal, 89.9%; in the assay on CCRF-CEM leukemia it was 25%; in the assay on MOLT-4 leukemia, 30.3%; in the assay on SR leukemia it was 39.6%; in the assay on RPMI-8226 leukemia it was 30.7%. The growth is 21.9% with OVCAR-8 ovarian; 55.6% in the assay with OVCAR-5 ovarian; 22.7% in the assay with OVCAR-4 ovarian; 44.4% in the assay with SK-OV-3 ovarian; 28.5% in the assay with IGROV1 ovarian; 19.7% in the assay with OVCAR-3 ovarian. Also, the figures for the growth with HS 578T breast and in the assay on NCI/ADR-RES ovarian were 17.3% and 10.2%, respectively.

Regarding `Cn1c(SC(C(=O)Nc2ccc(F)cc2)c2ccccc2)nc2ccccc2c1=O` (stereo not given), the growth in the assay on SK-MEL-2 melanoma was 104%; in the assay on EKVX NSCLC, 100%; in the assay on SN12C renal, 99.1%; with UO-31 renal, 88.1%; with TK-10 renal, 99.1%; with ACHN renal, 109%. Also, the growth is 99.3% in the assay with CAKI-1 renal; 98.8% with A498 renal; 102% with CCRF-CEM leukemia; 101% in the assay on MOLT-4 leukemia; 96.9% in the assay with SR leukemia; 98.4% with RPMI-8226 leukemia. The growth with OVCAR-8 ovarian is 99.7%; in the assay with OVCAR-5 ovarian, 111%; in the assay on OVCAR-4 ovarian, 102%; in the assay on SK-OV-3 ovarian, 109%; in the assay with IGROV1 ovarian, 102%; in the assay with OVCAR-3 ovarian it was 114%. The values for the growth in the assay with HS 578T breast and in the assay with NCI/ADR-RES ovarian were 98.8% and 109%, respectively.

The values above are taken from PubChem BioAssay (NCI).
